Nrf2 activator: Nrf2 pathway activation. AREc32 ARE-luciferase reporter (MCF7-derived line), luminescence, 24 h. Potency, µM (top dose mostly 46.1 µM), for the others: top-dose activation, usual class: activators. 0.31% of 410,000 active. AID 624171; further: % of control where 0% means no effect; nearly all actives have a fitted effect of over 65% in size
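Luciferase luminescence (Steady-Glo, 30 min at room temperature) served as the read-out of ARE activation in AREc32 cells treated with compounds for 24 hr at 37 deg C.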
ATXN viability: viability counter-screen for ATXN expression inhibitors; S2 cells (HEK-293 line with an ATXN2-luciferase reporter) viability, CellTiter-Fluor protease fluorescence, 24 h; Potency, µM (highest dose often 56.7 µM), usual class: cytotoxic; 0.49% of 400,000 active; AID 651635; further: nearly all actives have a fitted effect of over 40% in size
A549 tox: counter-screen for Nrf2 inhibitors: cytotoxicity in A549 cells; AID 504648; A549 ARE-Fluc cells, CellTiter-Fluor viability, 18-24 h; Potency, µM (titrated, usually from 46 µM), for the others: top-dose activity change, negative = cytotoxicity, usual class: inhibitors; 0.16% of 390,000 active; further: on the % scale 0 is the no-effect control and ±100 the full control effect
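A549 ARE-Fluc cells in 5% FBS OPTI-MEM, 5000 cells/well, rested 2 h then exposed to compounds in concentration-response for 18-24 h at 37 °C. Viability by CellTiter-Fluor fluorescence (Ex 405/Em 525) after 30 min; luciferase luminescence (BugLite, 15 min, RT) read afterwards.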
Nrf2 block: Nrf2 pathway inhibition; Potency, µM (doses to about 46 µM), for the others: top-dose activity change, negative = inhibition, most hits filed as inhibitors; 2.1% of 360,000 active; AID 504444; A549 ARE-Fluc reporter, luciferase luminescence, 18-24 h; further: on the % scale 0 is the no-effect control and ±100 the full control effect; nearly all actives have a fitted effect of over 60% in size
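Nrf2 function is reported as luminescence of an ARE-controlled luciferase in A549 cells. Compounds were tested at several concentrations, and a CellTiter-Fluor read on the same wells flagged cytotoxicity.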
ATXN2 expr inh: inhibitors of ATXN2 expression; HEK-293 ATXN2-luciferase reporter, luminescence, 24 h; Potency, µM (titrated, usually from 57 µM), for the others: at the top dose activity change, negative = inhibition, hits mostly inhibitors; 0.72% of 360,000 active; AID 1745845; further: on the % scale 0 is the no-effect control and ±100 the full control effect; nearly all actives have a fitted effect of over 55% in size
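qHTS (up to 57 uM final) was run with 24 h compound exposure of reporter cells at 37 °C. Each well was multiplexed: SteadyGlo luminescence measured ATXN2-luciferase expression after a fluorogenic Gly-Phe-AFC viability readout (25 uM final).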
An asterisk follows results filed as active; i = inactive; ? = inconclusive; / = no result given; [ ] = remark or other dose. Hits are enriched below; roughly 2.9% of the tested compounds scored in any of these assays. The call rests on the fitted dose curve; in most records, active means well fitted curve in the direction sought with a large enough effect; inconclusive means small, poorly fitted or top-dose-only effect, or another doubt; inactive means no such curve, though single readings can be large; an effect the other way counts as inactive or inconclusive. Potency means the concentration at half of the fitted maximal effect.

SMILES | Nrf2 activator | ATXN viability | A549 tox | Nrf2 block | ATXN2 expr inh
CNS(=O)(=O)c1cccc(C(=O)OCC(=O)c2ccc3c(c2)OCCO3)c1 | 0% | i | -8% | 21µM* | 18µM*
Cc1nnc(N2CCCC(C(=O)NCc3ccccc3)C2)c2nn(-c3ccccc3)c(C)c12 (stereo unspecified) | 1% | ? | -3% | -6% | 6%
COc1ccc2nc(NC(=O)C3CC(=O)N(c4ccc5c(c4)OCCO5)C3)sc2c1 (stereo unspecified) | 2% | i | 0% | ? | -3%
CCc1cc(C(=O)NNC(=O)CCl)sc1C | ? | 28µM* | -9% | -13% | /
CN(C)c1ccc(/C=C(\C#N)c2ccccn2)cc1 | -3% | i | -13% | ? | 11µM*
COC(=O)C1CCCCN1Cc1nc(N(C)C)c2ccccc2n1 (stereo unspecified) | / | i | / | / | /
COc1cc2nc(N3CCN(C(=O)C4CCCO4)CC3)nc(N)c2cc1OC (stereo unspecified) | 1% | i | -7% | ? | -1%
Oc1ccc(C[C@H]2CN([C@@H](Cc3ccc(O)cc3)CN3CCC[C@@H]3CN3C(=S)NC[C@@H]3Cc3ccccc3)C(=S)N2CC2CCCCCC2)cc1 | -3% | 8.9µM* | / | / | 10µM*
O=C(COc1ccc(S(=O)(=O)NC2CCCC2)cc1)N1CCCCC1 | -1% | i | -6% | -31% | -3%
Cc1ccc(NC(=O)CSc2nc3nn(-c4ccccc4)c(=O)c-3c3n2CCCCC3)cc1F | -2% | ? | -14% | ? | -25%
CCn1c(=O)c([N+](=O)[O-])c(Cl)c2ccccc21 | 10% | 35µM* | -8% | ? | -5%[11.3 µM]
COc1ccc(CN2CCCC(n3cc(C(=O)N4CCCCC4)nn3)C2)cc1OC (stereo unspecified) | / | i | / | / | /
CC1(C)c2ssc(=S)c2-c2ccccc2N1C(=O)CSC1=NCCS1 | 3% | i | -14% | 15µM* | -17%
O=C(Nc1ccc(F)cc1)c1ccc(Br)c(S(=O)(=O)N2CCOCC2)c1 | 3% | i | -17% | 15µM* | -32%
O=C(O)Cc1cccc2c(=O)cc(-c3ccccc3)oc12 | 0% | i | / | / | 6%
CCOc1ccc(CCNC(=O)c2ccc(-c3nc(CSc4ccccc4)c(C)o3)cc2)cc1 | 1% | i | 8% | 16% | -4%
COc1ccc(-c2cccc3c2OC(CNC(=O)c2ccccc2-n2cccn2)C3)nn1 (stereo unspecified) | / | i | / | / | /
Nc1nc(CCl)nc(Nc2ccccc2)n1 | ? | / | -7% | 10% | ?
O=C(NCCc1ccccc1)c1ccc(Cl)c(S(=O)(=O)N2CCCC2)c1 | 0% | i | -6% | ? | 3%
Cc1ccc(/C=C/C(=O)N2CCc3ccccc32)o1 | 11µM* | i | 0% | ? | 76%
Cc1cc(C)c2c(N)c(C(=O)Nc3ncc(C)s3)sc2n1 | -1% | i | 10% | ? | 2.5µM*
COc1ccc(-c2nc(C#N)c(N3CCc4ccccc4C3)o2)cc1OC | 2% | i | -5% | 21µM* | -32%
Cc1nccc(-c2cccc(N/N=C(\C#N)C(=O)c3ccccc3)c2)n1 | 0% | i | -17% | ? | /
CCOC(=O)c1cnc2ccc(OC)cc2c1Nc1cccc(C(C)=O)c1 | 8% | i | ? | 16µM* | -20%
CCOC(=O)c1sc(=S)n(-c2ccc(OC)cc2)c1C | 0% | i | -3% | -14% | -6%
SMILES | Nrf2 activator | ATXN viability | A549 tox | Nrf2 block | ATXN2 expr inh
CC1CCCCN1S(=O)(=O)c1ccc(C(=O)Nc2sc3c(c2C(N)=O)CC(C)(C)NC3(C)C)cc1 (stereo unspecified) | 7% | i | -11% | / | 0%
CC1CCN(c2nnc(-n3cccc3CNc3cccc(F)c3)s2)CC1 | 6% | i | 13% | ? | -3%
O=C(Nc1nc(-c2ccccn2)cs1)c1ccc(F)c(S(=O)(=O)N2CCOCC2)c1 | 3% | ? | ? | 8.2µM* | ?
C=CCc1ccccc1OCC(=O)N/N=C/c1ccc(OC(C)=O)cc1OC(C)=O | 0% | i | 4% | ? | 22µM*
CC1(C(=O)Nc2ccc3c(c2)OCO3)CCN1C(=O)Cc1cc(F)ccc1F (stereo unspecified) | 0% | i | / | / | -3%
O=C(O)CCn1cc(/C=C2/NC(=S)N(c3ccccc3)C2=O)c(-c2ccccc2)n1 | -1% | i | -18% | -3% | -1%
Cc1c(C(=O)NCCCc2ccncc2)cnn1-c1ncc2c(n1)-c1ccccc1CC2 | / | i | / | / | /
COc1ccc(-c2cc(C(=O)N3CCOCC3)c3ccccc3n2)cc1OC | 5% | i | 3% | 17% | 5%
Cc1nnc(N2CCCC(C(=O)Nc3cccc(C(F)(F)F)c3)C2)c2nn(-c3ccccc3)c(C)c12 (stereo unspecified) | -1% | 16µM* | ? | / | -20%
O=C(COc1ccc(/C=N/NC(=O)c2cc3ccccc3o2)cc1Br)Nc1ccccc1 | 4% | 10µM* | ? | ? | ?
C=CC(=O)Nc1cccc(Oc2ncnc3[nH]cc(-c4cnc5ccccc5c4)c23)c1 | 0% | ? | 2% | -16% | 15%
Cc1cc(O)c(C(C)C)cc1N=Cc1ccccc1[N+](=O)[O-] | ? | ? | -5% | 1% | 18µM*
CCc1nnc(NC(=O)Cc2ccc(OC)c(OC)c2)s1 | 0% | i | 0% | -2% | -11%
Cc1ccc(S(=O)(=O)N(C)c2ccc(C(=O)Nc3ccccn3)cc2)cc1 | 1% | i | -1% | -2% | 5%
OC(c1cc(-c2ccc(C(F)(F)F)cc2)nc(C(F)(F)F)c1)C1CCCCN1 (stereo unspecified) | -4% | 3.2µM* | 14% | -27% | /
C=CCOc1c(Br)cc(CNc2ccc(NC(=O)C(C)C)c(OC)c2)cc1OC | 0% | i | -22% | 9.2µM* | ?
COc1ccccc1N1CCN(C(=O)CSc2ncnc3scc(-c4ccccc4)c23)CC1 | 2% | i | -3% | 18µM* | -12%
Cc1ccc(NC(=O)c2ccc(OCC3CCCO3)cc2)c(C)c1 (stereo unspecified) | 0%[9.22 µM] | i | -2% | -6% | 2%
CCn1nc(C)c(CNC(=O)c2cc(COc3ccc(F)cc3Cl)on2)c1C | 3% | ? | -7% | -92% | /
COC(=O)[C@@H]1CCCN1Cc1ccc2c(c1)CN(Cc1ccccc1C)CCO2 | / | i | / | / | /
CCCc1cc(=O)n2[nH]cc(-c3ccc(Cl)cc3)c2n1 | 0% | ? | ? | 21µM* | 10µM*
COc1ccc(CNC(=O)c2ccc3c(c2)CCN3S(=O)(=O)c2ccc(Cl)cc2)cc1 | 4% | ? | 6% | ? | -3%
CC(C)C(=O)Nc1cccc(C(=O)OCC(=O)c2ccc(Cl)cc2Cl)c1 | 1% | ? | ? | 21µM* | 42%
